Assay results published in PubChem BioAssay (Tox21).
Results filed as inconclusive are left out. Active and inactive are the calls of the source. Unless noted, calls come from the whole dose curve; as a rule, active = well fitted curve in the direction sought with a large enough effect in the repeat runs; inconclusive = weak or mixed curves; inactive = no such curve, though single readings can be large; an effect the other way counts as inactive or inconclusive.

Columns and labels:
[1] = qHTS assay to identify small molecule agonists of the hypoxia (HIF-1) signaling pathway - cell viability counter screen (AID 1224844; calls by dose curve; note: nearly all actives have a fitted effect of over 50% in size)
Summary of the method: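 Tox21 10K compounds were added to HRE-bla ME-180 cells (0.5% dialyzed FBS) and incubated 17 hrs at 37C; ATP-based CellTiter-Glo luminescence then reported cell viability in the same wells.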

[2] = qHTS assay to identify small molecule agonists of H2AX (AID 1224845; active = well fitted activation curve with a large enough effect in the signal ratio in the repeat runs, not every such curve was filed as active; the % refers to the signal ratio)
Summary of the method: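 Phospho-H2AX Ser139 measured by HTRF (ex 320 nm; em 665 and 620 nm) after 24 hr antibody incubation. Compounds, 15 concentrations, 0.76% DMSO, were applied to CHO-K1 cells for 3hr at 37C before lysis.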

[3] = qHTS assay to identify small molecule agonists of the hypoxia (HIF-1) signaling pathway (AID 1224846; active = well fitted activation curve with a large enough effect in the signal ratio in the repeat runs, not every such curve was filed as active; the % refers to the signal ratio)
Summary of the method: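 Steps: seed ME-180 HRE-bla cells (2,000/well, 0.5% dialyzed FBS); incubate 5 hrs at 37C; pin-transfer compounds or DMSO; incubate 17 hrs; add LiveBLAzer B/G substrate CCF4-AM; measure reporter activation by FRET.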

[4] = qHTS RealTime-Glo MT Cell Viability Assay in HepG2 cells - 24 hour (AID 1224867); note: nearly all actives have a fitted effect of over 50% in size
Summary of the method: (§1)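 Luminescence read-out: viable HepG2 cells reduce a prosubstrate to a NanoLuc substrate, giving a signal proportional to live cell number. Reads taken at 0, 8, 16, 24, 32 and 40 h of compound exposure at 37 C.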

[5] = qHTS RealTime-Glo MT Cell Viability Assay in HEK293 cells - 32 hour (AID 1224868); note: nearly all actives have a fitted effect of over 50% in size; note: potency is the fitted concentration of half-maximal effect
Summary of the method: (§2)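 Nonlytic real-time viability readout: viable cells convert prosubstrate to NanoLuc substrate, giving luminescence proportional to live cell number. HEK293, 600 cells/well, compound added after 5 h, continuous culture at 37 C.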

[6] = A CellTox Green Cytotoxicity Assay to monitor cytotoxicity in HEK293 cells - 0 hour (AID 1224869); note: nearly all actives have a fitted effect of over 50% in size
Summary of the method: (§3)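 Cytotoxicity was tracked continuously in HEK293 cells by a DNA-binding dye excluded from viable cells. Compounds were transferred in DMSO 5 h after seeding; fluorescence was recorded at intervals up to 40 h.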

[7] = qHTS RealTime-Glo MT Cell Viability Assay in HepG2 cells - 40 hour (AID 1224870); note: nearly all actives have a fitted effect of over 50% in size
Summary of the method: (§4)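 Real-time viability: cells seeded at 600 per well together with NanoLuc and cell-permeant prosubstrate, compounds added after 5 h incubation. Luminescence tracked at 0, 8, 16, 24, 32 and 40 h of exposure.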

[8] = A CellTox Green Cytotoxicity Assay to monitor cytotoxicity in HEK293 cells - 40 hour (AID 1224871); note: nearly all actives have a fitted effect of over 45% in size; note: potency is the fitted concentration of half-maximal effect
Summary of the method: as §3

[9] = qHTS RealTime-Glo MT Cell Viability Assay in HEK293 cells - 16 hour (AID 1224872); note: nearly all actives have a fitted effect of over 50% in size; note: potency is the fitted concentration of half-maximal effect
Summary of the method: as §2

[10] = qHTS RealTime-Glo MT Cell Viability Assay in HEK293 cells - 40 hour (AID 1224874); settings: RealTime-Glo luminescence; max response: active compounds read low; note: nearly all actives have a fitted effect of over 50% in size; note: potency is the fitted concentration of half-maximal effect
Summary of the method: (§5)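 Nonlytic bioluminescent viability monitoring. HEK293 at 600 cells/well with reagent; 5 h settle; compound transfer by pintool; plates held at 37 C and read at set time points.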

[11] = A CellTox Green Cytotoxicity Assay to monitor cytotoxicity in HEK293 cells - 24 hour (AID 1224875); note: nearly all actives have a fitted effect of over 45% in size
Summary of the method: as §3

[12] = A CellTox Green Cytotoxicity Assay to monitor cytotoxicity in HepG2 cells - 16 hour (AID 1224876); note: nearly all actives have a fitted effect of over 45% in size
Summary of the method: (§6)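 Real-time, homogeneous cytotoxicity readout: dead-cell DNA staining by CellTox Green in HepG2 monolayers, fluorescence measured at timed intervals up to 40 h of continuous compound exposure.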

[13] = A CellTox Green Cytotoxicity Assay to monitor cytotoxicity in HepG2 cells - 24 hour (AID 1224878); note: nearly all actives have a fitted effect of over 45% in size; note: potency is the fitted concentration of half-maximal effect
Summary of the method: as §6

[14] = A CellTox Green Cytotoxicity Assay to monitor cytotoxicity in HepG2 cells - 40 hour (AID 1224879); note: nearly all actives have a fitted effect of over 40% in size; note: potency is the fitted concentration of half-maximal effect
Summary of the method: as §6

[15] = qHTS RealTime-Glo MT Cell Viability Assay in HEK293 cells - 0 hour (AID 1224880)
Summary of the method: as §5

[16] = qHTS assay to identify small molecule agonists of H2AX - cell viability counter screen (AID 1224847; calls by dose curve;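 note: wild-type CHO-K1 cells; top concentration of the series differs between compounds; nearly all actives have a fitted effect of over 30% in size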)
Summary of the method: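 CHO-K1 wt, 1000 cells/well, o/n 37C; cpds 15 conc, 3 h 37C, 0.76% DMSO; CellTiter-Glo, 30 min RT, luminescence.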

[17] = qHTS assay to identify small molecule antagonists of the estrogen related receptor (ERR) signaling pathway from Tox21 library (AID 1224848); note: nearly all actives have a fitted effect of over 50% in size
Summary of the method: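 Antagonist-mode screen of the Tox21 10K library in an NTP-provided ERR reporter cell line; 18 h compound exposure at 37 C, luminescence measured with ONE-Glo.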

[18] = qHTS assay to identify small molecule agonists of the estrogen related receptor (ERR) signaling pathway from Tox21 library (AID 1224849; calls by dose curve; note: nearly all actives have a fitted effect of over 15% in size); settings: ERR reporter cell line, ONE-Glo luciferase, 18 h; at 92.4 µM (top of the series) unless noted
Summary of the method: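 Agonist signal is luciferase luminescence from an ERR reporter cell line treated 18 h at 37 C with DMSO-dissolved compounds, read 30 min after ONE-Glo addition at room temperature.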

[19] = qHTS RealTime-Glo MT Cell Viability Assay in HepG2 cells - 8 hour (AID 1224873); note: nearly all actives have a fitted effect of over 55% in size
Summary of the method: as §4

[20] = qHTS RealTime-Glo MT Cell Viability Assay in HepG2 cells - 32 hour (AID 1224877); note: nearly all actives have a fitted effect of over 55% in size
Summary of the method: as §1
% is set by controls: 0 for no effect and ±100 for the full control effect.

O=C(O)/C=C/c1cnc[nH]1
inactive: Potency [1] | Potency [2] | outcome [3] | Potency [4] | Potency [5] | Potency [6] | Potency [7] | Potency [8] | Potency [9] | max response [10] -5.16% | Potency [11] | Potency [12] | Potency [13] | Potency [14] | Potency [15]

N=C(N=C(N)N)N1CCOCC1
inactive: Potency [1] | Potency [2] | Potency [16] | Potency [17] | activity change, positive = activation [18] 10.8% [at 42.5 µM] | Potency [4] | Potency [5] | Potency [6] | Potency [7] | Potency [8] | Potency [9] | Potency [19] | max response [10] 6.38% | Potency [11] | Potency [12] | Potency [20] | Potency [13] | Potency [14] | Potency [15]

CCCCCc1ccc(N)cc1
inactive: Potency [1] | Potency [2] | outcome [3] | Potency [4] | Potency [5] | Potency [6] | Potency [7] | Potency [9] | Potency [19] | max response [10] -15.3% | Potency [20] | Potency [15]
active: Potency [8] 49 µM | Potency [13] 49 µM

Cc1ncsc1CCO
inactive: Potency [1] | Potency [2] | outcome [3] | Potency [4] | Potency [6] | Potency [7] | Potency [8] | Potency [9] | Potency [19] | max response [10] 14.2% | Potency [11] | Potency [12] | Potency [20] | Potency [13] | Potency [14] | Potency [15]

Oc1ccc(Cc2ccccc2)cc1
active: Potency [5] 36 µM | Potency [9] 36 µM | Potency [10] 40.4 µM
inactive: Potency [1] | Potency [2] | outcome [3] | Potency [17] | activity change, positive = activation [18] 2.56% | Potency [4] | Potency [6] | Potency [7] | Potency [19] | Potency [12] | Potency [20] | Potency [15]

O=C1CCCCCO1
inactive: Potency [1] | Potency [2] | outcome [3] | Potency [4] | Potency [5] | Potency [6] | Potency [7] | Potency [9] | Potency [19] | max response [10] 10.5% | Potency [11] | Potency [12] | Potency [20] | Potency [13] | Potency [14] | Potency [15]

CCCC[C@H]1CN(CC2CCOCC2)C(=O)OC12CCN(C1(C)CCN(C(=O)c3c(C)ncnc3C)CC1)CC2
inactive: Potency [1] | Potency [2] | Potency [16] | Potency [17] | activity change, positive = activation [18] -0.219% | Potency [4] | Potency [5] | Potency [6] | Potency [7] | Potency [8] | Potency [9] | Potency [19] | max response [10] 0.654% | Potency [11] | Potency [12] | Potency [20] | Potency [15]

CC1=CC(=O)/C(=C(/C)O)C(=O)O1
inactive: Potency [1] | Potency [2] | outcome [3] | Potency [4] | Potency [5] | Potency [6] | Potency [7] | Potency [8] | Potency [9] | Potency [11] | Potency [12] | Potency [13] | Potency [14] | Potency [15]

Cc1nc2ccccc2n1Cc1ccc(Cl)cc1
inactive: Potency [1] | Potency [2] | outcome [3] | Potency [4] | Potency [6] | Potency [7] | Potency [19] | Potency [11] | Potency [12] | Potency [20] | Potency [13] | Potency [14] | Potency [15]
active: Potency [5] 1.69 µM | Potency [9] 3.01 µM

COCCCCCCCCOCCC[Si](C)(O[Si](C)(C)C)O[Si](C)(C)C
active: Potency [5] 3.89 µM | Potency [10] 2.75 µM | Potency [14] 21.9 µM
inactive: Potency [1] | Potency [2] | outcome [3] | Potency [4] | Potency [6] | Potency [7] | Potency [11] | Potency [12] | Potency [20] | Potency [13] | Potency [15]

CCCCOC(=O)/C=C\C(=O)OCCCC
inactive: Potency [1] | Potency [2] | outcome [3] | Potency [17] | activity change, positive = activation [18] -7.95% | Potency [4] | Potency [5] | Potency [6] | Potency [7] | Potency [9] | Potency [19] | max response [10] -0.0674% | Potency [11] | Potency [13] | Potency [15]

C=CC[N+]1([C@H]2C[C@H]3[C@@H]4CC[C@H]5C[C@H](OC(C)=O)[C@@H](N6CCCCC6)C[C@]5(C)[C@H]4CC[C@]3(C)[C@H]2OC(=O)CC)CCCCC1
inactive: Potency [1] | Potency [2] | outcome [3] | Potency [17] | activity change, positive = activation [18] -0.214% [at 42.5 µM] | Potency [4] | Potency [6] | Potency [7] | Potency [8] | Potency [9] | Potency [19] | max response [10] -20.7% | Potency [11] | Potency [20] | Potency [13] | Potency [15]

CCN(CC)CCOC(=O)C1(c2ccccc2)CCCC1
inactive: Potency [1] | Potency [2] | outcome [3] | Potency [17] | activity change, positive = activation [18] 0.628% [at 42.5 µM] | Potency [4] | Potency [5] | Potency [6] | Potency [7] | Potency [8] | Potency [9] | Potency [19] | max response [10] -9.49% | Potency [11] | Potency [12] | Potency [20] | Potency [13] | Potency [15]

COC(Cc1ccccc1)OC
inactive: Potency [1] | Potency [2] | outcome [3] | Potency [16] | Potency [4] | Potency [6] | Potency [7] | Potency [9] | Potency [19] | Potency [11] | Potency [12] | Potency [20] | Potency [13] | Potency [15]

C=C(C)C(=O)OCCN(C)C
inactive: Potency [1] | Potency [2] | outcome [3] | Potency [4] | Potency [5] | Potency [6] | Potency [7] | Potency [9] | max response [10] 0.256% | Potency [12] | Potency [20] | Potency [13] | Potency [14] | Potency [15]
